# Source: PubChem BioAssay (NCI)
# Compounds without any hit were thinned out: in the full panel of roughly 83,000, 20% have a hit.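 Assay: single dose, 48 h. Readout: percent growth (0 = no net growth; negative = cell death). Active: <10.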 Activity calls are given as the source filed them.
# System: COLO 205 colon
# Test: NCI-60 one-dose screen, 48 h (100 = growth as untreated, 0 = no growth, -100 = all killed)
# Conditions: 10 µM unless noted
row,Structure (SMILES),growth
1,N#C/C(=C1C=C/C(=N/O)C(Cl)=C/1)c1ccc(Cl)cc1,99.8% (inactive)
2,c1coc(CNc2ccnc(Nc3ccc(OCCN4CCCCC4)cc3)n2)c1,89.5% (inactive)
3,C=C1CCC2C(C)(CO)C(O)CCC2(C)C1C/C=C1/C(=O)OCC1O/C=C/c1ccccc1 (stereo unspecified),101% (inactive)
4,C=C(C)[C@@H]1CC[C@]2(C(=O)N3CCNCC3)CC[C@]3(C)[C@H](CC[C@@H]4[C@@]5(C)C/C(=C/c6ccncc6)C(=O)C(C)(C)[C@@H]5CC[C@]43C)[C@@H]12,113% (inactive)
5,CCOC(=O)C1C(=O)C=C(c2ccc(OC)cc2)CC1c1sc(N(C)Cc2ccccc2)nc1Cl (stereo unspecified),108% (inactive)
6,COc1cc(/C=C/C(=O)/C=C/c2cc(OC)c3c(c2)OCO3)cc2c1OCO2,96.5% (inactive)
7,C[n+]1c(/C=C/c2c(O)ccc3ccccc23)ccc2ccccc21,25.3% (inactive)
8,CCN(CC)CCC(CNc1c2ccc(Cl)cc2nc2ccc(OC)cc12)c1ccccc1 (stereo unspecified),-91.9% (active)
9,C=C1CC2(OC1=O)C(=O)N(CCCN1C(=O)C3(CC(=C)C(=O)O3)c3ccccc31)c1ccccc12 (stereo unspecified),-58.8% (active)
10,CN(CCCCCl)P(=O)(OCc1ccc([N+](=O)[O-])o1)C(F)(F)C[C@H](NC(=O)CNC(=O)c1ccc(N=[N+]=[N-])cc1)C(=O)NCCc1ccc(O)cc1 (stereo partly specified),36.9% (inactive)
11,COc1ccc(C(=O)N2NC(=O)/C(=C/c3ccc(Br)cc3)N=C2c2ccccc2)cc1,105% (inactive)
12,N#Cc1c(-c2ccccc2)cc(-c2ccccc2)n(CC(=O)NO)c1=O,58.6% (inactive)
13,COc1ccc(Nc2ncccc2C(=O)NCc2cn(Cc3cccc(Oc4ccccc4)c3)nn2)c(OC)c1,4.54% (active)
14,N/C(=N\S(=O)(=O)c1ccccc1)Nc1nc2ccccc2s1,96.4% (inactive)
15,O=S(=O)(NCCCNc1nccc(-n2ccc3cccnc32)n1)c1cccc(C(F)(F)F)c1,108% (inactive)
16,COc1cc(NC(N)=NCCC(C)(C)Oc2ccc(C(F)(F)F)cc2)ncc1C#N,-87.8% (active)
17,COc1ccc2c(c1)[nH]c(=O)c1c3cc(OC)ccc3cn21,-14.1% (active)
18,FC(F)(F)c1cccc(-c2cn3c(ccc4ccccc43)n2)c1,109% (inactive)

row,Structure (SMILES),growth
1,COc1ccc(CN2CCc3c(Sc4ccccc4)nc(N)nc3C2=O)c(OC)c1,80.2% (inactive)
2,COc1ccc(Nc2ncccc2C(=O)NCc2cn(Cc3cccc(Oc4ccccc4)c3)nn2)cc1,43.9% (inactive)
3,CCN(CC)CCC(CNc1ccnc2cc(Cl)ccc12)c1ccc(Cl)cc1 (stereo unspecified),-97.7% (active)
4,Cc1ccc(S(=O)(=O)C2=C3C(=C(c4ccccc4)c4ccccc43)CN(S(=O)(=O)c3ccc(C)cc3)C2)cc1,71.3% (inactive)
5,O=C1C(Cl)=C(Nc2ccccn2)C(=O)c2ccccc21,97.6% (inactive)
6,COc1cc(/C=C/C(=O)N2CCN(C(=O)/C=C/c3cc(OC)c(OC)c(OC)c3)CC2)cc(OC)c1OC,109% (inactive)
7,c1ccc(-c2nnc(-c3ccccn3)s2)nc1,109% (inactive)
8,Cc1c(C(=O)/C=C/c2csc3ccccc23)[n+](=O)c2ccccc2n1[O-],73.4% (inactive)
9,O=C(NCCNc1nccc(-n2ccc3cccnc32)n1)c1ccc(C(F)(F)F)cc1,112% (inactive)
10,C=C(C)[C@@H]1C[C@@H]2Cc3cc(Cl)ccc3N1O2,105% (inactive)
11,O=S(=O)(CC(O)(c1ccccc1)c1ccccc1)CC(O)(c1ccccc1)c1ccccc1,90.2% (inactive)
12,NC1=NC(SCc2ccccc2CCl)c2ncn(Cc3ccccc3CCl)c2N1 (stereo unspecified),43.9% (inactive)
13,C=C[C@@H]1C[C@@H]2Cc3c(C)cc(C)cc3N1O2,100% (inactive)
14,COc1cc(/C=N\NC(=O)CN2CCN(c3cc4c(cc3F)c(=O)c(C(=O)N/N=C/c3cc(OC)c(OC)c(OC)c3)cn4C3CC3)CC2)cc(OC)c1OC,7.48% (active)
15,Fc1ccc(-c2nc(-c3nc4ncccc4[nH]3)cc3c2[nH]c2ccccc23)cc1F,96.9% (inactive)
16,COc1cc(-c2nc(-c3nc4ccc(Cl)cc4[nH]3)cc3c2[nH]c2ccccc23)cc(OC)c1OC,84.6% (inactive)
17,C=C(C)[C@@H]1C[C@@H]2Cc3ccc(Cl)c(C)c3N1O2,112% (inactive)
18,CCCCCCCCC(C)OC(=O)c1nn(C(C)=O)c2ccccc12 (stereo unspecified),111% (inactive)
